This is an account of results in PubChem BioAssay (NCI).

Test in all cases: NCI-60 one-dose screen, 48 h (100 = growth as untreated, 0 = no growth, -100 = all killed)
What all share (settings): 10 µM unless noted

Experiment [1] has as its system NCI-H23 lung.
Experiment [2] concerns NCI-H226 lung.
Experiment [3] deals with NCI-H322M lung.
The test system of experiment [4] is HOP-62 NSCLC.
In experiment [5] the test system is NCI-H460 lung.
Experiment [6] relates to HOP-92 NSCLC.
For experiment [7], the system named is NCI-H522 lung.
For experiment [8], the system named is A549/ATCC NSCLC.
For experiment [9], the system named is 786-0 renal.
In experiment [10] the test system is COLO 205 colon.
Experiment [11] deals with DU-145 prostate.
Experiment [12] concerns K-562 leukemia.
Experiment [13] relates to MALME-3M melanoma.
The test system of experiment [14] is MDA-MB-231 breast.
Experiment [15] concerns RXF 393 renal.
Experiment [16] has as its system SF-268 CNS.
Experiment [17] deals with SF-295 CNS.
In experiment [18] the test system is SF-539 CNS.
Experiment [19] concerns UACC-257 melanoma.
In experiment [20] the test system is M14 melanoma.

Each structure is given as a SMILES string. The panel holds about 83,000 compounds, 20% with a hit somewhere; the sample as a whole holds those more often.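 How to read the values: 0–100, growth inhibition (40 = 60% inhibited); 0, no net growth; -100 to 0, cell death (-40 = 40% of starting cells died; -100 = all dead).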 Values without a mark were called inactive. Active and inactive are the calls of the source. The calls were made as follows: active = growth percent below 10; inactive = the rest.

In the case of `COc1ccc(CN2C(=O)OC(C)(COC(C)=O)C2=O)cc1` (stereo not given), the growth is 108% in [1]; 98.1% in experiment [2]; 99% in experiment [3]; 106% in experiment [4]; 111% in experiment [5]; 100% in [6]. Also, the growth in experiment [7] is 91.4%; in experiment [8] it was 94.5%; in [9], 106%; in experiment [10] it was 119%; in experiment [11], 107%; in experiment [12] it was 94.5%. Further, the growth was 102% in experiment [13]; 103% in experiment [14]; 105% in experiment [15]; 102% in experiment [16]; 99.7% in experiment [17]; 96% in experiment [18]. Moreover, the growth is 100% in experiment [19] and 105% in experiment [20].
For the compound `COc1ccc(-c2cc(-c3cc(OC)ccc3OC)nc(SCC(C)=O)c2C#N)cc1`, the growth was 76.1% in [1]; 83.4% in [2]; 97.6% in [3]; 75.5% in experiment [4]; 78.8% in experiment [5]; 38.2% in [6]. Moreover, the growth in experiment [7] was 54.9%; in experiment [8], 49.4%; in [9], 75%; in experiment [10], 78.2%; in experiment [11], 73.7%; in experiment [12] it was 72.2%. For the same compound, the growth in [13] is 92%; in [14], 50.9%; in experiment [15] it was -0.171% (active); in experiment [16], 65.8%; in experiment [17] it was 58.5%; in experiment [18], 64.9%. Besides, the figures for the growth in [19] and in experiment [20] were 93.5% and 69.8%, respectively.
`CC1=Nc2cnc(Nc3ccc(N4CCCCC4)cc3)nc2Nc2ccccc21`: the growth in experiment [1] is 67.1%; in [2], 76.6%; in experiment [3], 75.7%; in [4] it was 94.4%; in [5] it was 86.8%; in [6] it was 60.9%. The growth in experiment [7] is 40%; in experiment [8], 79.8%; in [9], 51.8%; in experiment [10], 81.3%; in [11] it was 79.8%; in [12] it was 34.7%. Further, the growth in experiment [13] is 88.5%; in experiment [14], 60.4%; in [15], 68%; in experiment [16], 91.2%; in experiment [17] it was 83.8%; in experiment [18], 79.9%. The growth in experiment [19] was 93.8%; in experiment [20], 71.5%.
Regarding `CCN(CC)CCOc1ccc(/C(=C(\C)Cc2ccc(OC)cc2)c2ccc(OC(=O)NCc3ccccc3)cc2)cc1`, the growth in experiment [1] was 88.4%; in [2], 86.9%; in experiment [3], 80.4%; in experiment [4], 79.7%; in experiment [5], 1.28% (active); in experiment [6] it was 59%. In addition, the growth is 69.7% in experiment [7]; 48.1% in experiment [8]; 56.7% in experiment [9]; -56.1% (active) in experiment [10]; 78.9% in experiment [11]; -51% (active) in experiment [12]. For the same compound, the growth in [13] was 26.1%; in [14], 76.3%; in experiment [15] it was 59.7%; in [16] it was 73.7%; in experiment [17], 59.4%; in experiment [18], 65.6%. Further, the growth was 38.2% in experiment [19] and -61.5% (active) in [20].
`Clc1ccc(Nc2ncc(Cc3cccc(Cl)c3Cl)s2)cc1`: the growth in experiment [1] is 88.7%; in experiment [2], 102%; in [3], 110%; in [4], 108%; in experiment [5] it was 97.6%; in [6], 89%. Also, the growth in experiment [7] was 80.2%; in experiment [8], 86.7%; in experiment [9], 95.2%; in experiment [10] it was 104%; in experiment [11] it was 102%; in experiment [12], 86.8%. Also, the growth was 96.7% in [13]; 99.6% in experiment [14]; 93.3% in experiment [15]; 98.3% in experiment [16]; 100% in experiment [17]; 94.7% in experiment [18]. Besides, the growth in [19] is 96.6%; in [20], 103%.
Turning to `CC(C)(Sc1cc(C(C)(C)C)c(O)c(C(C)(C)C)c1)Sc1cc(C(C)(C)C)c(OC(=O)CCC(=O)O)c(C(C)(C)C)c1`, the growth is 40% in [1]; 67.4% in experiment [2]; 56.4% in [3]; 44.7% in [4]; 28.9% in experiment [5]; 35.8% in experiment [6]. Besides, the growth in [7] was 36.9%; in experiment [8], 28.6%; in experiment [9], 44.7%; in experiment [10], 55%; in experiment [11], 57.2%; in experiment [12] it was 69.4%. In addition, the growth in experiment [13] was 65.8%; in experiment [14], 58.3%; in [15] it was 67%; in experiment [16], 57.3%; in experiment [17], 42.1%; in experiment [18] it was 47.8%. Besides, the values for the growth in experiment [19] and in experiment [20] were 61.8% and 50.9%, respectively.
With `C=C[C@@]1(C)CC(=O)[C@@H](C(C)(C)c2cn(C)c3ccc(Br)cc23)C[C@@H]1O[Si](C)(C)C(C)(C)C`, the growth in [1] is 98.3%; in experiment [2] it was 83.9%; in [3], 101%; in experiment [4] it was 111%; in experiment [5], 101%; in experiment [6], 83.6%. Further, the growth is 94.4% in [7]; 102% in experiment [8]; 97.4% in experiment [9]; 104% in [10]; 95.4% in experiment [11]; 104% in experiment [12]. For the same compound, the growth in [13] is 92.2%; in [14] it was 96.6%; in [15] it was 108%; in experiment [16] it was 96.5%; in experiment [17], 103%; in experiment [18] it was 97.3%. The results for the growth in experiment [19] and in experiment [20] were 103% and 91.7%, respectively.
As to `CC(C)NS(=O)(=O)/N=C1\NC(=O)NC1=C(Cl)Cl`, the growth in experiment [1] was 101%; in [2], 95.3%; in experiment [3], 103%; in experiment [4], 101%; in experiment [5], 99.2%; in [6] it was 122%. For the same compound, the growth was 54.2% in experiment [7]; 94% in [8]; 110% in experiment [9]; 113% in experiment [10]; 104% in [11]; 91.3% in experiment [12]. The growth in [13] is 99.9%; in [14] it was 116%; in [15], 112%; in [16], 91.3%; in experiment [17], 103%; in experiment [18] it was 96%. Also, the values for the growth in experiment [19] and in experiment [20] were 76.8% and 97.2%, respectively.
